VDR inhibitor – Inhibitors of the vitamin D receptor (VDR): qHTS; Vitamin D3 receptor (Homo sapiens), P11473; VDR-SRC2-3 peptide fluorescence polarization, 2 h; Potency, µM, for inactives: max response, negative = inhibition, usual class: inhibitors; 400,000 tested, 0.93% active; AID 504847, 2011; further: on the % scale 0 is the no-effect control and ±100 the full control effect
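Compounds are added to VDR with labelled SRC2-3 coactivator peptide and held 2 h at room temperature. Inhibition of the VDR–peptide interaction is then read as a change in fluorescence polarization.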
G9a block – qHTS Assay for Inhibitors of Histone Lysine Methyltransferase G9a. Histone-lysine N-methyltransferase EHMT2 (Homo sapiens), Q96KQ7. G9a H3K9 monomethylation, AlphaScreen, 2 h. Potency, µM (doses to about 102 µM), for inactives: at the top dose activity, negative = inhibition, hits mostly inhibitors. 350,000 tested, 8.8% active. AID 504332, 2011; further: on the % scale 0 is the no-effect control and ±100 the full control effect; nearly all actives have a fitted effect of over 75% in size
Target sequence (Q96KQ7 913-1193 limits assumed): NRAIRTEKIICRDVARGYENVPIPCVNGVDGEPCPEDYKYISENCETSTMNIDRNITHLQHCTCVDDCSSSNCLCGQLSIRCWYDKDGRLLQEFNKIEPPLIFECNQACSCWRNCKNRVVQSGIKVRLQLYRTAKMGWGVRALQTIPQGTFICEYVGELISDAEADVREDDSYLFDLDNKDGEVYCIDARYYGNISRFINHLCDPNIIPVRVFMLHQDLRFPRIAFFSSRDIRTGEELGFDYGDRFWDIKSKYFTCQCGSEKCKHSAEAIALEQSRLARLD
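Enzyme 20 nM + cpd, 15 min RT; add b-H3K9 pep 500 nM / SAM 20 uM; 2 h RT; anti-H3K9me1 Ab 0.5 ug/mL + SA donor / anti-rabbit acceptor beads 20 ug/mL each, 10 min; AlphaScreen read.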
PLK1 PBD inh – qHTS for Inhibitors of PLK1-PDB (polo-like kinase 1 - polo-box domain): Primary Screen | Plk1 PBD binding of FITC phosphopeptide, fluorescence polarization | 360,000 tested, 2.8% active | Serine/threonine-protein kinase PLK1 (Homo sapiens), P53350 | AID 720504, 2013 | Potency, µM, without a hit: max response, negative = inhibition, hits mostly inhibitors; further: series mostly up to about 57 µM; on the % scale 0 is the no-effect control and ±100 the full control effect; nearly all actives have a fitted effect of over 65% in size
JMJD2A Tudor inh – qHTS Assay for Inhibitors of JMJD2A-Tudor Domain. AlphaScreen JMJD2A-Tudor / H3K4me3 peptide binding. Potency, µM (series often up to 114 µM), for the others: at the top dose activity change, negative = inhibition, hits mostly inhibitors. 390,000 tested, 4.4% active. AID 504339, 2011; further: on the % scale 0 is the no-effect control and ±100 the full control effect; nearly all actives have a fitted effect of over 50% in size
HP1b binding inh – HTS for Inhibitors of HP1-beta Chromodomain Interactions with Methylated Histone Tails | AlphaScreen HP1-beta / biotin-H3K9me3 peptide binding | 390,000 tested, 0.56% active | AID 540317, 2011 | Potency, µM (doses to about 114 µM), without a hit: at the highest dose activity change, negative = inhibition, most hits filed as inhibitors | Chromobox protein homolog 1 (Homo sapiens), P83916; further: nearly all actives have a fitted effect of over 70% in size
Target sequence (P83916 whole entry, looked up): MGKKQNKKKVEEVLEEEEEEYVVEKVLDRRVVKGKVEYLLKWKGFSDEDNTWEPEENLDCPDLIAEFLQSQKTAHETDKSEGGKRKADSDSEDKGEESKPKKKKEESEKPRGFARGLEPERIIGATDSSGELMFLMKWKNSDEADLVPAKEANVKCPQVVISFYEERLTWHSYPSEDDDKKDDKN
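HP1-beta protein (50 nM final) preincubated 30 min at room temperature with biotinylated H3(1-18)K9me3 peptide (50 nM) in PBS pH 7.4, 0.01% Tween-20, then compound added for 30 min. AlphaScreen streptavidin donor/nickel chelate acceptor beads (10 ug/mL final), 30 min dark, luminescence read.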
BAZ2B block – qHTS Assay for Inhibitors of BAZ2B | Potency, µM (series often up to 114 µM), without a hit: at the highest dose activity change, negative = inhibition, most hits filed as inhibitors | AlphaScreen BAZ2B-H3K14Ac peptide displacement | AID 504333, 2011 | 360,000 tested, 4.4% active; further: on the % scale 0 is the no-effect control and ±100 the full control effect; nearly all actives have a fitted effect of over 60% in size
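In this displacement format the biotinylated H3(5-23) peptide acetylated at Lys14 serves as ligand at 50 nM, with BAZ2B at 50 nM in PBS pH 7.4 containing 0.01% Tween-20. Donor and acceptor beads are 10 ug/mL final.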
Active calls of the source: *; ? = inconclusive; / = not tested or not shown; [ ] = remark or other dose. A selection: hits, their analogues and other compounds. The true share with any hit is near 11%. The call rests on the fitted dose curve; in most records, active means well fitted curve in the direction sought with a large enough effect; inconclusive means small, poorly fitted or top-dose-only effect, or another doubt; inactive means no such curve, though single readings can be large; an effect the other way counts as inactive or inconclusive. Potency means the concentration at half of the fitted maximal effect.

SMILES	VDR inhibitor	G9a block	PLK1 PBD inh	JMJD2A Tudor inh	HP1b binding inh	BAZ2B block
COC(=O)c1ccccc1NC(=O)COC(=O)c1ccccc1N=Nc1ccc(N(C)C)cc1	?	8.91µM*	-8.8%	31.6µM*	?	8.91µM*
NC(=NCCc1c[nH]c2ccccc12)NC(=O)c1ccc(Cl)cc1	24.0%	?	0.3%	?	-11.0%	79.4µM*
CCOC(=O)CC(NC(=O)c1ccc(C)cc1)c1ccc(OC)cc1 (stereo unspecified)	8.1%	-2.1%	-9.6%	-2.1%	50.1%	-13.2%
Cc1cc(-c2ccccc2)nc2cc(C(=O)Nc3ccc(Cl)c(Cl)c3)nn12	2.8%	?	/	?	7.9%	?
Cc1ccc(C(=O)C2=C(O)C(=O)N(Cc3cccnc3)C2c2ccc(Cl)cc2)o1 (stereo unspecified)	-11.0%	50.1µM*	-1.6%	-14.4%	-9.0%	10.7%
CCN(CC)CCNc1ccc(C)c2sc3ccc(O)cc3c(=O)c12	-12.2%	/	8.0%	22.4µM*	?	/
CC(=O)N1CCN(c2ccc(NC(=O)c3cccc(C)c3)cc2)CC1	13.9%	/	-3.0%	-6.8%	5.6%	-5.3%
C=CCNC(=S)N/N=C(\C)c1ccccn1	-1.9%	-2.0%	-9.6%	44.7µM*	30.9%	4.47µM*
CCOc1cc(C=NN=C2c3ccccc3-c3ccccc32)ccc1O	-14.8%	/	2.4%	25.1µM*	50.1µM*	/
COCc1ccc(C(=O)N2CCCC(C(=O)c3ccc(Cl)cc3C)C2)o1 (stereo unspecified)	?	-8.9%[0.501 µM]	18.9µM*	?	6.5%	-12.5%
COC(=O)c1ccc(OC(=O)/C=C/c2ccco2)cc1	-9.1%	?	-13.1%	-28.3%	?	-17.7%
Cc1cccc(/C=N\NC(=O)c2csnn2)c1	-7.3%	8.8%[0.501 µM]	-8.9%	79.4µM*	11.2%	?
COc1ccc(NC(=O)c2c(NC(=O)c3cccc(C)c3)sc3c2CCC3)cc1	-17.8%	-18.2%[59 µM]	/	12.1%	53.9%	2.8%
NS(=O)(=O)c1ccc(CCNC(=O)/C=C/c2ccccc2[N+](=O)[O-])cc1	-10.9%	3.4%	-8.6%	-6.5%	4.4%	-1.9%
NC(=O)CC(NC(=O)c1ccccc1)c1ccc(N2CCCCCC2)c([N+](=O)[O-])c1 (stereo unspecified)	-25.6%	50.1µM*	?	44.7µM*	?	?
CCc1ccc(-n2c(Cn3nc(C(F)(F)F)cc3C)n[nH]c2=S)cc1	-12.4%	?	-9.0%	-13.9%	25.6%	?
COc1cc(CC(=O)NNC(=O)c2cccs2)cc(OC)c1OC	-5.7%	/	3.5%	-6.2%	31.4%	/
CC(C)c1ccc(NC(=O)CSC2=Nc3ccccc3C3=NC(CC(=O)NCCc4ccccc4)C(=O)N23)cc1 (stereo unspecified)	11.3%	6.7%[59 µM]	/	-22.0%	26.1%	-18.5%
CC(=O)N(CCC(c1ccco1)C(C)C)Cc1ccc(Cl)cc1 (stereo unspecified)	?	14.3%	-9.1%	-6.4%	54.5%	-22.2%
COc1ccc(Nc2nc(N3CCOCC3)nc(N3CCOCC3)n2)cc1Cl	0.5%	3.9%	-5.7%	?	11.4%	-31.7%
Cc1c(Cc2ccccc2)sc(NC(=O)C(C)(C)C)c1C(N)=O	-8.0%	14.1µM*	18.9µM*	-34.7%	?	?
Cc1ccc(OCCCN(C)C)c(Br)c1	18.1%	?	0.8%	3.16µM*	?	79.4µM*

Screening data deposited in PubChem BioAssay by National Center for Advancing Translational Sciences (NCATS).
